According to the supplement of paper PMC8728848:
This is one part of a sample in which the strongest signals are shown more often than they occur.

Columns and labels:
Assay in all cases: glycan array binding signal (z-score within array); higher = stronger binding
Details in all cases: glycan notation: IUPAC condensed, linker removed
Fuc(a1-2)Gal(b1-3)GlcNAc = target: Fuc(a1-2)Gal(b1-3)GlcNAc
Outline: (§1)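 The binding signal is a Z-score computed within each array. Data were drawn from 3228 arrays in the Consortium for Functional Glycomics database, restricted to those with a known protein sequence. Scores were averaged over arrays of the same protein sequence at different concentrations or buffers, and over linkers, and negative values can be taken as non-binding.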

[1] = target: Fuc(a1-2)Gal(b1-3)GlcNAc(b1-2)Man(a1-3)[Fuc(a1-2)Gal(b1-3)GlcNAc(b1-2)Man(a1-6)]Man(b1-4)GlcNAc(b1-4)[Fuc(a1-6)]GlcNAc
Outline: as §1

[2] = target: Fuc(a1-2)Gal(b1-3)GlcNAc(b1-3)GalNAc
Outline: as §1

[3] = target: Fuc(a1-2)Gal(b1-3)GlcNAc(b1-3)[Neu5Ac(a2-6)Gal(b1-4)GlcNAc(b1-6)]Gal(b1-4)Glc
Outline: as §1

[4] = target: Fuc(a1-2)Gal(b1-4)GlcNAc(b1-6)GalNAc
Outline: as §1

[5] = target: Fuc(a1-2)[Gal(a1-3)]Gal(b1-4)GlcNAc(b1-2)Man
Outline: as §1

[6] = target: Fuc(a1-2)[Gal(a1-3)]Gal(b1-4)GlcNAc(b1-2)Man(a1-3)[Fuc(a1-2)[Gal(a1-3)]Gal(b1-4)GlcNAc(b1-2)Man(a1-6)]Man(b1-4)GlcNAc(b1-4)GlcNAc
Outline: as §1

[7] = target: Fuc(a1-2)[Gal(a1-3)]Gal(b1-4)GlcNAc(b1-3)GalNAc
Outline: as §1

[8] = target: Fuc(a1-2)[Gal(a1-3)]Gal(b1-4)GlcNAc(b1-3)[Fuc(a1-2)[Gal(a1-3)]Gal(b1-4)GlcNAc(b1-6)]GalNAc
Outline: as §1

[9] = target: Fuc(a1-2)[GalNAc(a1-3)]Gal(b1-4)GlcNAc(b1-2)Man
Outline: as §1

[10] = target: Fuc(a1-3)[Gal(b1-4)]GlcNAc(b1-3)GalNAc
Outline: as §1

Fuc(a1-4)GlcNAc = target: Fuc(a1-4)GlcNAc
Outline: as §1

[11] = target: Gal(a1-3)Gal(b1-4)GlcNAc(b1-2)Man(a1-3)[Gal(a1-3)Gal(b1-4)GlcNAc(b1-2)Man(a1-6)]Man(b1-4)GlcNAc(b1-4)GlcNAc
Outline: as §1

[12] = target: Gal(a1-3)[Gal(a1-4)]Gal(b1-4)GlcNAc
Outline: as §1

[13] = target: Gal(a1-4)Gal(b1-4)GlcNAc(b1-2)Man(a1-3)[Gal(a1-4)Gal(b1-4)GlcNAc(b1-2)Man(a1-6)]Man(b1-4)GlcNAc(b1-4)GlcNAc
Outline: as §1

Gal(b1-3)Gal = target: Gal(b1-3)Gal
Outline: as §1

[14] = target: Gal(b1-3)GalNAc(a1-3)[Fuc(a1-2)]Gal(b1-4)Glc
Outline: as §1

[15] = target: Gal(b1-3)GlcNAc(b1-6)GalNAc
Outline: as §1

Gal(b1-3)GlcNAc6S = target: Gal(b1-3)GlcNAc6S
Outline: as §1

[16] = target: Gal(b1-3)[Fuc(a1-4)]GlcNAc
Outline: as §1

Gal(b1-4)Gal = target: Gal(b1-4)Gal
Outline: as §1

[17] = target: Gal(b1-4)GlcNAc(b1-2)Man(a1-3)[GlcNAc(b1-2)Man(a1-6)]Man(b1-4)GlcNAc(b1-4)GlcNAc
Outline: as §1

[18] = target: Gal(b1-4)GlcNAc(b1-2)Man(a1-6)[Man(a1-3)]Man(b1-4)GlcNAc(b1-4)GlcNAc
Outline: as §1

[19] = target: Gal(b1-4)GlcNAc(b1-2)[Gal(b1-4)GlcNAc(b1-4)]Man(a1-3)[Gal(b1-4)GlcNAc(b1-2)[Gal(b1-4)GlcNAc(b1-6)]Man(a1-6)]Man(b1-4)GlcNAc(b1-4)GlcNAc
Outline: as §1

[20] = target: Gal(b1-4)GlcNAc(b1-2)[Gal(b1-4)GlcNAc(b1-6)]Man(a1-6)[Gal(b1-4)GlcNAc(b1-2)Man(a1-3)]Man(b1-4)GlcNAc(b1-4)[Fuc(a1-6)]GlcNAc
Outline: as §1

[21] = target: Gal(b1-4)GlcNAc(b1-3)Gal(b1-4)GlcNAc(b1-2)Man(a1-3)[Gal(b1-4)GlcNAc(b1-3)Gal(b1-4)GlcNAc(b1-2)Man(a1-6)]Man(b1-4)GlcNAc(b1-4)GlcNAc
Outline: as §1

[22] = target: Gal(b1-4)GlcNAc(b1-3)Gal(b1-4)GlcNAc(b1-2)[Gal(b1-4)GlcNAc(b1-3)Gal(b1-4)GlcNAc(b1-6)]Man(a1-6)[Gal(b1-4)GlcNAc(b1-3)Gal(b1-4)GlcNAc(b1-2)Man(a1-3)]Man(b1-4)GlcNAc(b1-4)GlcNAc
Outline: as §1

[23] = target: Gal(b1-4)GlcNAc(b1-3)Gal(b1-4)GlcNAc(b1-6)[Gal(b1-3)]GalNAc
Outline: as §1

Gal(b1-4)GlcNAc6P = target: Gal(b1-4)GlcNAc6P
Outline: as §1

[24] = target: GalNAc(b1-4)GlcNAc(b1-2)Man(a1-3)[GalNAc(b1-4)GlcNAc(b1-2)Man(a1-6)]Man(b1-4)GlcNAc(b1-4)GlcNAc
Outline: as §1

[25] = target: GalNAc(b1-4)GlcNAc(b1-3)GalNAc(b1-4)GlcNAc
Outline: as §1

Glc(a1-6)Glc(a1-6)Glc = target: Glc(a1-6)Glc(a1-6)Glc
Outline: as §1

[26] = target: GlcNAc(b1-2)Man(a1-3)[GlcNAc(b1-2)Man(a1-6)]Man(b1-4)GlcNAc(b1-4)[Fuc(a1-6)]GlcNAc
Outline: as §1

[27] = target: GlcNAc(b1-2)[GlcNAc(b1-6)]Man(a1-6)[GlcNAc(b1-4)][GlcNAc(b1-2)Man(a1-3)]Man(b1-4)GlcNAc(b1-4)GlcNAc
Outline: as §1

[28] = target: GlcNAc(b1-3)Gal(b1-4)GlcNAc(b1-3)Gal(b1-4)GlcNAc(b1-2)Man(a1-3)[GlcNAc(b1-3)Gal(b1-4)GlcNAc(b1-3)Gal(b1-4)GlcNAc(b1-2)Man(a1-6)]Man(b1-4)GlcNAc(b1-4)GlcNAc
Outline: as §1

[29] = target: GlcNAc(b1-3)Gal(b1-4)GlcNAc(b1-3)[GlcNAc(b1-3)Gal(b1-4)GlcNAc(b1-3)]GalNAc
Outline: as §1

[30] = target: GlcNAc(b1-4)GlcNAc(b1-4)GlcNAc(b1-4)GlcNAc(b1-4)GlcNAc
Outline: as §1

[31] = target: Man(a1-3)[Man(a1-6)]Man(a1-6)[Man(a1-2)Man(a1-3)]Man(b1-4)GlcNAc(b1-4)GlcNAc
Outline: as §1

Man(b1-4)GlcNAc = target: Man(b1-4)GlcNAc
Outline: as §1

[32] = target: Neu5Ac(a2-3)Gal(b1-3)[Neu5Ac(a2-6)]GlcNAc(b1-3)[Fuc(a1-3)[Gal(b1-4)]GlcNAc(b1-6)]Gal(b1-4)Glc
Outline: as §1

[33] = target: Neu5Ac(a2-3)Gal(b1-4)GlcNAc(b1-3)Gal(b1-4)GlcNAc(b1-2)Man(a1-3)[Neu5Ac(a2-3)Gal(b1-4)GlcNAc(b1-3)Gal(b1-4)GlcNAc(b1-2)Man(a1-6)]Man(b1-4)GlcNAc(b1-4)GlcNAc
Outline: as §1

[34] = target: Neu5Ac(a2-3)Gal(b1-4)GlcNAc(b1-3)Gal(b1-4)GlcNAc(b1-3)GalNAc
Outline: as §1

[35] = target: Neu5Ac(a2-3)Gal(b1-4)GlcNAc6S
Outline: as §1

[36] = target: Neu5Ac(a2-3)Gal(b1-4)[Fuc(a1-3)]GlcNAc(b1-3)GalNAc
Outline: as §1

[37] = target: Neu5Ac(a2-3)Gal6S(b1-4)[Fuc(a1-3)]GlcNAc
Outline: as §1

[38] = target: Neu5Ac(a2-3)[GalNAc(b1-4)]Gal(b1-4)GlcNAc(b1-3)GalNAc
Outline: as §1

[39] = target: Neu5Ac(a2-6)Gal(b1-4)GlcNAc
Outline: as §1

[40] = target: Neu5Ac(a2-6)Gal(b1-4)GlcNAc(b1-3)Gal(b1-4)GlcNAc(b1-3)Gal(b1-4)GlcNAc(b1-2)Man(a1-3)[Neu5Ac(a2-6)Gal(b1-4)GlcNAc(b1-3)Gal(b1-4)GlcNAc(b1-3)Gal(b1-4)GlcNAc(b1-2)Man(a1-6)]GalNAc
Outline: as §1

[41] = target: Neu5Ac(a2-6)GalNAc(b1-4)GlcNAc6S
Outline: as §1

[42] = target: Neu5Ac(a2-8)Neu5Ac(a2-3)[GalNAc(b1-4)]Gal(b1-4)Glc
Outline: as §1

[43] = target: Neu5Ac(a2-8)Neu5Ac(a2-8)Neu5Ac(a2-3)[Gal(b1-3)GalNAc(b1-4)]Gal(b1-4)Glc
Outline: as §1

[44] = target: Neu5Ac(a2-8)Neu5Ac(a2-8)Neu5Ac(a2-3)[GalNAc(b1-4)]Gal(b1-4)Glc
Outline: as §1

[45] = target: Neu5Ac(a2-8)Neu5Gc(a2-3)Gal(b1-4)GlcNAc
Outline: as §1

[46] = target: Neu5Gc(a2-3)Gal(b1-4)GlcNAc(b1-3)Gal(b1-4)GlcNAc(b1-2)Man(a1-3)[Neu5Gc(a2-3)Gal(b1-4)GlcNAc(b1-3)Gal(b1-4)GlcNAc(b1-2)Man(a1-6)]Man(b1-4)GlcNAc(b1-4)GlcNAc
Outline: as §1

[47] = target: Neu5Gc(a2-3)Gal(b1-4)[Fuc(a1-3)]GlcNAc
Outline: as §1

[48] = target: Neu5Gc(a2-8)Neu5Gc(a2-6)Gal(b1-4)GlcNAc
Outline: as §1

B1: PX15642A-pgi-501-20-501 (Parabacteroides gingivalis) (protein)
chain: CELDRDPEGKDFQQPYTSFVQTKQNRDGLYALLRNTENPRMHFYQELQSDMYCTTITDGNSLAPFVNWDLGILNDHGRADEDEVSGIAGYYFVYNRLNQQANAFVNNTEAALQNQVYKNSTEIANAKSFLAEGKVLQALAIWRLMDRFSFHESVTEVNSGAKDLGVILLKEYNPGYIGPRATKAQCYDYILSRLSEAIEVLPENRESVLYVSRDYAYALRARIYLALGEYGKAAADAKMVVDKYPLIGAADASEFENIYRSDANNPEIIFRGFASATLGSFTATTLNGAAPAGKDIKYNPSAVPFQWVVDLYENEDFRKSVYIAKVVKKDKGYLVNKFLEDKAYRDVQDKPNLKVGARYFSVAEVYLILVESALQTGDTPTAEKYLKALSKARGAEVSVVNMEALQAERTRELIGEGSRLRDMVRWSIPNNHDAFETQPGLEGFANTTPLKAQAPVGFYAYTWEFPQRDRQTNPQLIKNWPI
Fuc(a1-2)Gal(b1-3)GlcNAc
  glycan array binding signal (z-score): -0.306
[1]
  glycan array binding signal (z-score): 0.224
[2]
  glycan array binding signal (z-score): -0.094
[3]
  glycan array binding signal (z-score): -0.121
[4]
  glycan array binding signal (z-score): 2.85
[5]
  glycan array binding signal (z-score): -0.144
[6]
  glycan array binding signal (z-score): 0.849
[7]
  glycan array binding signal (z-score): 1.21
[8]
  glycan array binding signal (z-score): 0.225
[9]
  glycan array binding signal (z-score): -0.848
[10]
  glycan array binding signal (z-score): -0.744
Fuc(a1-4)GlcNAc
  glycan array binding signal (z-score): 2.72
[11]
  glycan array binding signal (z-score): -0.319
[12]
  glycan array binding signal (z-score): 6.32
[13]
  glycan array binding signal (z-score): 0.38
Gal(b1-3)Gal
  glycan array binding signal (z-score): 0.322
[14]
  glycan array binding signal (z-score): 1.53
[15]
  glycan array binding signal (z-score): -0.003
Gal(b1-3)GlcNAc6S
  glycan array binding signal (z-score): 0.706
[16]
  glycan array binding signal (z-score): -0.298
Gal(b1-4)Gal
  glycan array binding signal (z-score): 0.332
[17]
  glycan array binding signal (z-score): 0.359
[18]
  glycan array binding signal (z-score): -0.027
[19]
  glycan array binding signal (z-score): 0.733
[20]
  glycan array binding signal (z-score): 0.317
[21]
  glycan array binding signal (z-score): 2.09
[22]
  glycan array binding signal (z-score): 2.23
[23]
  glycan array binding signal (z-score): 2.71
Gal(b1-4)GlcNAc6P
  glycan array binding signal (z-score): -0.285
[24]
  glycan array binding signal (z-score): 1.15
[25]
  glycan array binding signal (z-score): 5.6
Glc(a1-6)Glc(a1-6)Glc
  glycan array binding signal (z-score): 1.35
[26]
  glycan array binding signal (z-score): 0.116
[27]
  glycan array binding signal (z-score): -0.076
[28]
  glycan array binding signal (z-score): 2.32
[29]
  glycan array binding signal (z-score): 0.014
[30]
  glycan array binding signal (z-score): 0
[31]
  glycan array binding signal (z-score): 0.018
Man(b1-4)GlcNAc
  glycan array binding signal (z-score): 0.033
[32]
  glycan array binding signal (z-score): -0.808
[33]
  glycan array binding signal (z-score): 0.992
[34]
  glycan array binding signal (z-score): -0.213
[35]
  glycan array binding signal (z-score): -0.486
[36]
  glycan array binding signal (z-score): 3.38
[37]
  glycan array binding signal (z-score): -1.24
[38]
  glycan array binding signal (z-score): -1.14
[39]
  glycan array binding signal (z-score): -0.264
[40]
  glycan array binding signal (z-score): 2.23
[41]
  glycan array binding signal (z-score): 0.286
[42]
  glycan array binding signal (z-score): -0.038
[43]
  glycan array binding signal (z-score): 1.75
[44]
  glycan array binding signal (z-score): 0.122
[45]
  glycan array binding signal (z-score): 15.5
[46]
  glycan array binding signal (z-score): 0.077
[47]
  glycan array binding signal (z-score): -0.476
[48]
  glycan array binding signal (z-score): -0.753
